The values that follow come from the supplement of paper PMC8728848.

Many of the other results were omitted from the sample, so the strongest signals are more common in it than they were.

What all share (test): glycan array binding signal (z-score within array); higher = stronger binding
What all share (conditions): glycan notation: IUPAC condensed, linker removed

For test [1], the target named is Gal(b1-4)GlcNAc(b1-3)Gal(b1-4)GlcNAc(b1-3)Gal(b1-4)GlcNAc(b1-3)Gal(b1-4)GlcNAc(b1-2)Man(a1-3)[Gal(b1-4)GlcNAc(b1-3)Gal(b1-4)GlcNAc(b1-3)Gal(b1-4)GlcNAc(b1-3)Gal(b1-4)GlcNAc(b1-2)Man(a1-6)]Man(b1-4)GlcNAc(b1-4)[Fuc(a1-6)]GlcNAc. The method in brief: (§1)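 Arrays were curated from the Consortium for Functional Glycomics database, 3228 in total, and kept only where the protein sequence was available. Binding is expressed as a within-array Z-score. This score was averaged across arrays of the same protein sequence at different concentrations or buffers and across linkers, and negative values can be read as non-binding.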

The target in test [2] is Gal(b1-4)GlcNAc(b1-3)Gal(b1-4)GlcNAc(b1-3)Gal(b1-4)GlcNAc(b1-3)Gal(b1-4)GlcNAc(b1-3)Gal(b1-4)GlcNAc(b1-2)Man(a1-3)[Gal(b1-4)GlcNAc(b1-3)Gal(b1-4)GlcNAc(b1-3)Gal(b1-4)GlcNAc(b1-3)Gal(b1-4)GlcNAc(b1-3)Gal(b1-4)GlcNAc(b1-2)Man(a1-6)]Man(b1-4)GlcNAc(b1-4)GlcNAc. The method in brief: as §1
For test [3], the target named is Gal(b1-4)GlcNAc(b1-3)Gal(b1-4)GlcNAc(b1-3)Gal(b1-4)GlcNAc(b1-3)Gal(b1-4)GlcNAc(b1-3)Gal(b1-4)GlcNAc(b1-3)Gal(b1-4)GlcNAc(b1-2)Man(a1-3)[Gal(b1-4)GlcNAc(b1-3)Gal(b1-4)GlcNAc(b1-3)Gal(b1-4)GlcNAc(b1-3)Gal(b1-4)GlcNAc(b1-3)Gal(b1-4)GlcNAc(b1-3)Gal(b1-4)GlcNAc(b1-2)Man(a1-6)]Man(b1-4)GlcNAc(b1-4)GlcNAc. The method in brief: as §1
The target of test [4] is Gal(b1-4)GlcNAc(b1-3)Gal(b1-4)GlcNAc(b1-3)GalNAc. The method in brief: as §1
In the next test the target is Gal3S(b1-4)Glc. The procedure, abridged: as §1
The target in a further test is GalNAc(a1-3)Gal. The procedure, abridged:
as §1

In test [5] the target is GalNAc(b1-3)Gal(a1-4)Gal(b1-4)GlcNAc(b1-3)Gal(b1-4)Glc. The method in brief: as §1
The next test deals with Glc(b1-6)Glc. The procedure, abridged:
as §1

Test [6] addresses GlcNAc(b1-2)Man(a1-3)[GlcNAc(b1-4)][GlcNAc(b1-2)Man(a1-6)]Man(b1-4)GlcNAc(b1-4)GlcNAc. The method in brief:
as §1

In test [7] the target is GlcNAc(b1-3)Gal(b1-4)GlcNAc(b1-2)[GlcNAc(b1-3)Gal(b1-4)GlcNAc(b1-6)]Man(a1-6)[GlcNAc(b1-3)Gal(b1-4)GlcNAc(b1-2)Man(a1-3)]Man(b1-4)GlcNAc(b1-4)GlcNAc. The procedure, abridged: as §1
In test [8] the target is GlcNAc(b1-3)Gal(b1-4)GlcNAc(b1-3)Gal(b1-4)GlcNAc(b1-3)Gal(b1-4)GlcNAc(b1-3)Gal(b1-4)GlcNAc(b1-2)Man(a1-3)[GlcNAc(b1-3)Gal(b1-4)GlcNAc(b1-3)Gal(b1-4)GlcNAc(b1-3)Gal(b1-4)GlcNAc(b1-3)Gal(b1-4)GlcNAc(b1-2)Man(a1-6)]Man(b1-4)GlcNAc(b1-4)[Fuc(a1-6)]GlcNAc. The method in brief: as §1
Test [9] deals with GlcNAc(b1-3)Gal(b1-4)GlcNAc(b1-3)GalNAc. The method in brief: as §1
Test [10] concerns the target GlcNAc(b1-3)Gal(b1-4)GlcNAc(b1-3)[GlcNAc(b1-3)Gal(b1-4)GlcNAc(b1-3)]GalNAc. The procedure, abridged: as §1
Test [11] has as its target Neu5Ac(a2-3)Gal(b1-3)GlcNAc(b1-2)Man(a1-3)[Neu5Ac(a2-3)Gal(b1-3)GlcNAc(b1-2)Man(a1-6)]Man(b1-4)GlcNAc(b1-4)GlcNAc. The method in brief: as §1
Test [12] has as its target Neu5Ac(a2-3)Gal(b1-3)GlcNAc(b1-4)Gal(b1-4)Glc. The method in brief: as §1
For test [13], the target named is Neu5Ac(a2-3)Gal(b1-3)GlcNAc(b1-6)GalNAc. The procedure, abridged:
as §1

In test [14] the target is Neu5Ac(a2-3)Gal(b1-3)GlcNAc6S. The procedure, abridged:
as §1

Test [15] has as its target Neu5Ac(a2-3)Gal(b1-4)[Fuc(a1-3)]GlcNAc(b1-2)Man. The method in brief: as §1
For test [16], the target named is Neu5Ac(a2-3)Gal(b1-4)[Fuc(a1-3)]GlcNAc(b1-6)[Neu5Ac(a2-3)Gal(b1-3)]GalNAc. The procedure, abridged: as §1
The target of a further test is Neu5Ac(a2-6)Gal. The method in brief: as §1
Test [17] addresses Neu5Ac(a2-6)Gal(b1-4)GlcNAc(b1-2)Man(a1-3)Man(b1-4)GlcNAc(b1-4)GlcNAc. The method in brief: as §1
The target in test [18] is Neu5Ac(a2-6)Gal(b1-4)GlcNAc(b1-2)[Neu5Ac(a2-6)Gal(b1-4)GlcNAc(b1-4)]Man(a1-3)[GlcNAc(b1-4)][Neu5Ac(a2-6)Gal(b1-4)GlcNAc(b1-4)Man(a1-6)]Man(b1-4)GlcNAc(b1-4)GlcNAc. The procedure, abridged:
as §1

For test [19], the target named is Neu5Ac(a2-6)Gal(b1-4)GlcNAc(b1-6)[Gal(b1-3)]GalNAc. The method in brief: as §1

B1: PX9961A-pdi-456-24-456 (Parabacteroides distasonis) (protein)
chain: KTSSTQLPTIDAISSVADLTNAVNGVYEQQATEVGSYGAEFTLLADLRSGDFQSISTVNHAGPMYRYQTGKNDEMVYSFYKLFYNSLARLNNVLAAAENLEGADVDILKGELYAMRALYHFDLARVFAKLPSTTDMNDLGIVLSTEVYPTDYIGTRATLQQTYDQILKDIETALPLLSKDKQTGHINYWGALAIRARAYLYLEKNKEALADCKEIIASSPYKLYTRDEYIGAWDKEGTNEAIFEILVTPNYNAQRNSIGYFTHASGYGECAATESFLEELAKHPGDIRTELFAKETDNGYDGTYPQKYKGRDGQIYVNNPKVVRLSEVYLIAAEAALKAGDTSAAAGYMNTLRKNRIENYTDVASITLDDILLERRLELFTEGHTAWDAWRNGKSVNNKFVGEVKPGDYRTIMAIPIGEITVSRGQLIQNPGY
On to B1, for which the “glycan array binding signal (z-score)” value in test [1] is 6.49; in test [2] it was 2.59; in test [3], 7.59; in test [4], 0.087; with Gal3S(b1-4)Glc it was -0.121; with GalNAc(a1-3)Gal, 3.31. The “glycan array binding signal (z-score)” value is 0.012 in test [5]; -0.218 with Glc(b1-6)Glc; -0.42 in test [6]; 0.033 in test [7]; 2.18 in test [8]; 0.389 in [9]. The “glycan array binding signal (z-score)” value was -0.009 in test [10]; -0.512 in test [11]; -0.437 in test [12]; 0.343 in test [13]; 0.048 in test [14]; -0.398 in test [15]. Further, the “glycan array binding signal (z-score)” value in test [16] was 0.273; in the test with Neu5Ac(a2-6)Gal, -0.046; in test [17], -0.293; in [18] it was -0.061; in test [19], -0.445.
